Consider 13 molecules from PubChem BioAssay (NCATS).

Experiment [1] in a line: Quantitative High-Throughput drug screen in 47 multiple myeloma cell lines against the NCATS MIPE library collection: Karpas25_ECACC cell viability assay (AID 1918968; note: potency is the fitted concentration of half-maximal effect; nearly all actives have a fitted effect of over 35% in size). The essentials:
(§1)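 Steps: seed 500 cells per well; pin-transfer MIPE 4.0 library; incubate 48 h at 37C, 5% CO2, humidified; add CellTiter-Glo, 5 min room temperature; read luminescence.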

Experiment [2] can be described thus: Quantitative High-Throughput drug screen in 47 multiple myeloma cell lines against the NCATS MIPE library collection: KMS27_JCRB cell viability assay (AID 1918970). Note: nearly all actives have a fitted effect of over 30% in size. Note: potency is the fitted concentration of half-maximal effect. The gist of the method: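 CellTiter-Glo luminescence after 48 h drug exposure at 37 °C; 500 cells/well, 1536-well format, pin-tool compound addition; DMSO = 100%, media-only = 0% viability.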
Experiment [3] can be described thus: Quantitative High-Throughput drug screen in 47 multiple myeloma cell lines against the NCATS MIPE library collection: KMS12PE_JCRB cell viability assay (AID 1918972). Note: nearly all actives have a fitted effect of over 30% in size. Note: potency is the fitted concentration of half-maximal effect. The gist of the method: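 Approved and investigational drugs from MIPE 4.0 were added by pin tool to 500 cells per well. After 48 hours at 37C, ATP-based CellTiter-Glo luminescence indicated remaining viability.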

A short description of experiment [4]: Quantitative High-Throughput drug screen in 47 multiple myeloma cell lines against the NCATS MIPE library collection: KMS20_JCRB cell viability assay (AID 1918973). Note: nearly all actives have a fitted effect of over 45% in size. Note: potency is the fitted concentration of half-maximal effect. The gist of the method:
as §1

Experiment [5] can be described thus: Quantitative High-Throughput drug screen in 47 multiple myeloma cell lines against the NCATS MIPE library collection: KMS26_JCRB cell viability assay (AID 1918975). Note: nearly all actives have a fitted effect of over 45% in size. Note: potency is the fitted concentration of half-maximal effect. The gist of the method: as §1
The nature of experiment [6]: Quantitative High-Throughput drug screen in 47 multiple myeloma cell lines against the NCATS MIPE library collection: MMM1_PLB cell viability assay (AID 1918976). Note: potency is the fitted concentration of half-maximal effect; nearly all actives have a fitted effect of over 35% in size. The essentials:
(§2)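 MIPE 4.0 approved/investigational drugs; 500 cells/well; 48 h 37 °C humidified 5% CO2; CTG luminescence readout; DMSO = 100%, media = 0% viability.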

Experiment [7] can be described thus: Quantitative High-Throughput drug screen in 47 multiple myeloma cell lines against the NCATS MIPE library collection: MOLP8_DSMZ cell viability assay (AID 1918977). Note: nearly all actives have a fitted effect of over 45% in size. The essentials:
as §2

A short description of experiment [8]: Quantitative High-Throughput drug screen in 47 multiple myeloma cell lines against the NCATS MIPE library collection: NCIH929_DSMZ cell viability assay (AID 1918978). Note: nearly all actives have a fitted effect of over 35% in size. Note: potency is the fitted concentration of half-maximal effect. The gist of the method: as §2
Experiment [9] can be described thus: Quantitative High-Throughput drug screen in 47 multiple myeloma cell lines against the NCATS MIPE library collection: MM1S_ATCC cell viability assay (AID 1918980). Note: nearly all actives have a fitted effect of over 45% in size. Note: potency is the fitted concentration of half-maximal effect. The gist of the method: as §2
Experiment [10] in a line: Quantitative High-Throughput drug screen in 47 multiple myeloma cell lines against the NCATS MIPE library collection: KMS28PE_JCRB cell viability assay (AID 1918983). Note: nearly all actives have a fitted effect of over 35% in size. Note: potency is the fitted concentration of half-maximal effect. The gist of the method: as §2
A short description of experiment [11]: Quantitative High-Throughput drug screen in 47 multiple myeloma cell lines against the NCATS MIPE library collection: L363_DSMZ cell viability assay (AID 1918984). Note: nearly all actives have a fitted effect of over 40% in size. Note: potency is the fitted concentration of half-maximal effect. The gist of the method: as §2
Experiment [12] is described as follows: Quantitative High-Throughput drug screen in 47 multiple myeloma cell lines against the NCATS MIPE library collection: H1112_PLB cell viability assay (AID 1918967; note: nearly all actives have a fitted effect of over 30% in size; note: potency is the fitted concentration of half-maximal effect). The gist of the method: as §1
A short description of experiment [13]: Quantitative High-Throughput drug screen in 47 multiple myeloma cell lines against the NCATS MIPE library collection: KMS21BM_JCRB cell viability assay (AID 1918974). Note: potency is the fitted concentration of half-maximal effect. The following applies: ATP luminescence, 48 h; viability: at 45.8 µM (top of the series) unless noted. The gist of the method: as §1
Experiment [14] is described as follows: Quantitative High-Throughput drug screen in 47 multiple myeloma cell lines against the NCATS MIPE library collection: MM1R_ATCC cell viability assay (AID 1918981). Note: nearly all actives have a fitted effect of over 35% in size. Note: potency is the fitted concentration of half-maximal effect. The gist of the method: as §2
The nature of experiment [15]: Quantitative High-Throughput drug screen in 47 multiple myeloma cell lines against the NCATS MIPE library collection: OCIMY7_PLB cell viability assay (AID 1918987). Note: potency is the fitted concentration of half-maximal effect; nearly all actives have a fitted effect of over 65% in size. The essentials: as §2
The nature of experiment [16]: Quantitative High-Throughput drug screen in 47 multiple myeloma cell lines against the NCATS MIPE library collection: OCIMY1_PLB cell viability assay (AID 1918979). Note: nearly all actives have a fitted effect of over 35% in size. Note: potency is the fitted concentration of half-maximal effect. The essentials: as §2
A short description of experiment [17]: Quantitative High-Throughput drug screen in 47 multiple myeloma cell lines against the NCATS MIPE library collection: LP1_DSMZ cell viability assay (AID 1918982). Note: nearly all actives have a fitted effect of over 35% in size. Note: potency is the fitted concentration of half-maximal effect. The gist of the method: as §2
Experiment [18] in a line: Quantitative High-Throughput drug screen in 47 multiple myeloma cell lines against the NCATS MIPE library collection: OCIMY5_PLB cell viability assay (AID 1918988). Note: nearly all actives have a fitted effect of over 65% in size. Note: potency is the fitted concentration of half-maximal effect. The gist of the method: as §2
Experiment [19] in a line: Quantitative High-Throughput drug screen in 47 multiple myeloma cell lines against the NCATS MIPE library collection: KMS12BM_JCRB cell viability assay (AID 1918971). Note: nearly all actives have a fitted effect of over 35% in size. Note: potency is the fitted concentration of half-maximal effect. The gist of the method: as §1
Experiment [20] is described as follows: Quantitative High-Throughput drug screen in 47 multiple myeloma cell lines against the NCATS MIPE library collection: KMS34_JCRB cell viability assay (AID 1918985). Note: nearly all actives have a fitted effect of over 40% in size. Note: potency is the fitted concentration of half-maximal effect. The essentials: as §2

Each structure is given as a SMILES string. Inconclusive results are not listed. Calls of active or inactive are those of the source. Calls come from the whole dose curve; as a rule, active = well fitted curve in the direction sought with a large enough effect; inconclusive = small, poorly fitted or top-dose-only effect, or another doubt; inactive = no such curve, though single readings can be large; an effect the other way counts as inactive or inconclusive.

Regarding `O=c1[nH]c(-c2ccc(C(F)(F)F)cc2)nc2c1CSCC2`, the Potency in experiment [1] was 18.7 µM (active); in experiment [5], 3.72 µM (active); in experiment [6], 7.43 µM (active); in experiment [8], 18.7 µM (active); in [9] it was 18.7 µM (active). Besides, the Potency entry in experiment [2], in [3], in [4], in experiment [7], in [10] and in experiment [11] was “inactive” each time.

On to `CCc1cc(Nc2nccc(-c3c(-c4ccc(OC)c(C(=O)Nc5c(F)cccc5F)c4)nc4ccccn34)n2)c(OC)cc1N1CCC(N2CCN(S(C)(=O)=O)CC2)CC1`, for which the values for the Potency in [12], in experiment [8] and in [11] were 10.5 µM (active), 7.43 µM (active) and 16.6 µM (active), respectively.

Take `COc1ccccc1[C@H](c1cccc2ccccc12)[C@@](C)(C#N)C(=O)N1CCC(c2cccc(C(F)(F)F)c2)CC1`: the Potency in [1] is 3.72 µM (active); in experiment [2], 3.32 µM (active); in experiment [4], 1.18 µM (active); in experiment [13], 9.35 µM (active); in experiment [5], 7.43 µM (active); in experiment [8], 3.72 µM (active). Moreover, the Potency is 5.9 µM (active) in experiment [9], 4.69 µM (active) in experiment [14], 4.18 µM (active) in [10] and 5.9 µM (active) in [15].

With `O=C(C1CC1)N1CC[C@@H](Cn2c(-c3ccc(-c4ccc5occc5c4)cc3)nc3cnccc32)C1`, the Potency entry in experiment [12], in experiment [8], in [16] and in [9] was “inactive” throughout. The results for the Potency in [3], in experiment [17] and in [18] were 29.6 µM (active), 10.5 µM (active) and 4.18 µM (active), respectively.

Consider `COc1ccc(-c2ccc3c(N4CCOC[C@H]4C)nc(N4CCOC[C@H]4C)nc3n2)cc1CO`, for which the Potency in [1] was 0.0166 µM (active); in experiment [19], 0.0118 µM (active); in experiment [3], 0.059 µM (active); in experiment [4] it was 0.0093 µM (active); in experiment [13], 0.0662 µM (active); in experiment [5], 4.69 µM (active). In addition, the Potency in experiment [9] is 0.0526 µM (active); in [14], 0.0743 µM (active); in experiment [10] it was 0.0235 µM (active); in [20], 20.9 nM (active); in [15] it was 0.209 µM (active); in experiment [18], 0.332 µM (active).

For `COc1ccc(-c2oc3cc(OC)ccc3c2C(=O)c2ccc(C#N)cc2)cc1`, the Potency in [2] was 2.09 µM (active); in experiment [3] it was 10.5 µM (active); in experiment [13], 1.32 µM (active); in experiment [9] it was 10.5 µM (active); in experiment [11], 3.32 µM (active); in [15], 14.8 µM (active). The Potency entry in experiment [19], in experiment [4], in [5], in [7], in [16] and in experiment [14] was “inactive” throughout. Further, the Potency entry in experiment [10], in experiment [20] and in experiment [18] was “inactive” each time.

As to `CCCCCCCc1ccc(CCc2cccc(O)c2C(=O)O)cc1`, the Potency in experiment [1] was 20.9 µM (active); in experiment [19], 0.332 µM (active); in [14] it was 8.33 µM (active); in [17] it was 16.6 µM (active); in experiment [18], 16.6 µM (active). Moreover, the Potency entry in experiment [3], in experiment [16], in experiment [11] and in [20] was “inactive” in each case.

With `Cc1ccccc1C(C(=O)NC1CCCC1)N(C(=O)Cn1cnc2ccccc21)c1cccc(F)c1` (stereo unspecified), the Potency is 20.9 µM (active) in experiment [1]; 14.8 µM (active) in [19]; 16.6 µM (active) in [6]; 18.7 µM (active) in experiment [8]; 18.7 µM (active) in experiment [9]; 3.32 µM (active) in [17]. Also, the Potency result in [2], in [16], in experiment [14] and in experiment [10] was “inactive” throughout.

For the molecule `Cc1c(C)c2c(c(C)c1O)CCC(C)(COc1ccc(CC3SC(=O)NC3=O)cc1)O2` (stereo unspecified), the Potency result in [12], in [7], in experiment [16], in experiment [14], in [17] and in experiment [11] was “inactive” each time.

As to `Cc1cc(Nc2nc(N[C@@H](C)c3ncc(F)cn3)ncc2Cl)n[nH]1`, the Potency is 3.32 µM (active) in [12], 26.4 µM (active) in experiment [5], 3.32 µM (active) in experiment [9] and 26.4 µM (active) in experiment [14]. Moreover, the Potency result in experiment [16] was “inactive”.

In the case of `COCC(=O)NCC=Cc1ccc2ncnc(Nc3ccc(Oc4ccc(C)nc4)c(C)c3)c2c1`, the Potency in [1] was 6.62 µM (active); in experiment [3] it was 16.6 µM (active); in experiment [8], 20.9 µM (active); in experiment [9], 26.4 µM (active); in experiment [11] it was 14.8 µM (active).

`Cc1ccc(NC(=O)c2cccc(C(C)(C)C#N)c2)cc1Nc1ccc2ncn(C)c(=O)c2c1`: the Potency in experiment [1] is 13.2 µM (active); in [2], 1.05 µM (active); in [3], 5.9 µM (active); in [4] it was 2.96 µM (active); in experiment [16], 264 nM (active); in [9], 6.62 µM (active). Further, the Potency in experiment [14] is 6.62 µM (active); in experiment [10] it was 11.8 µM (active); in experiment [15], 0.935 µM (active); in experiment [18] it was 16.6 µM (active).

As for `O=c1ncn2nc(Sc3ccc(F)cc3F)ccc2c1-c1c(Cl)cccc1Cl`, the Potency is 14.8 µM (active) in [1]; 18.7 µM (active) in experiment [2]; 18.7 µM (active) in [19]; 18.7 µM (active) in experiment [8]; 16.6 µM (active) in [14]; 18.7 µM (active) in experiment [11]. Besides, the Potency in [15] is 16.6 µM (active). Further, the Potency result in [16] was “inactive”.
